# Legend:
# Assay in all cases: PBM binding z-score (relative to random genomic background probes); higher = stronger binding; sequences stand for … in GC…GCGATTGACAGCGTAGAATGAAGG
# [1] = tested on: FXR:RXRa (NR concentration 270 nM, RXRa partner concentration 90 nM)
# Summary of the method: (§1)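 Binding buffer was PBS pH 7.4 with 2% milk, 0.02% Triton X-100, 1 mM DTT, 0.2 mg/mL BSA and 0.4 mg/ml salmon testes DNA. In it, ligand-free nuclear receptor dimers were incubated 1 h on custom Agilent 4×180K protein-binding microarrays carrying double-stranded probes. Antibodies against each partner (one per run) detected binding, and z-scores were calculated against random background probes after regression normalization of scanned fluorescence.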
# [2] = tested on: LXRa:RXRa (NR concentration 270 nM, RXRa partner concentration 90 nM)
# Summary of the method: as §1
# [3] = tested on: LXRa homodimer (NR concentration 270 nM)
# Summary of the method: as §1
# [4] = tested on: LXRb:RXRa (NR concentration 270 nM, RXRa partner concentration 90 nM)
# Summary of the method: as §1
# [5] = tested on: LXRb homodimer (NR concentration 270 nM)
# Summary of the method: as §1
# [6] = tested on: PPARa:RXRa (NR concentration 270 nM, RXRa partner concentration 90 nM)
# Summary of the method: as §1
# [7] = tested on: PPARg:RXRa (NR concentration 180 nM, RXRa partner concentration 90 nM)
# Summary of the method: as §1
# [8] = tested on: PPARg:RXRa 270nM:90nM, anti-RXR (NR concentration 270 nM, RXRa partner concentration 90 nM)
# Summary of the method: as §1
# [9] = tested on: PPARg:RXRa 30nM:10nM, anti-RXR (NR concentration 30 nM, RXRa partner concentration 10 nM)
# Summary of the method: as §1
# [10] = tested on: PPARg:RXRa 90nM:30nM, anti-RXR (NR concentration 90 nM, RXRa partner concentration 30 nM)
# Summary of the method: as §1
# [11] = tested on: PPARg:RXRa DBDmut IVT, anti-RXR (DBD mutation: RXRa K156A/R161A, NR concentration 270 nM, RXRa partner concentration 90 nM)
# Summary of the method: as §1
# [12] = tested on: PPARg:RXRa IVT, anti-PPARg (NR concentration 270 nM, RXRa partner concentration 90 nM)
# Summary of the method: as §1
# [13] = tested on: PPARg DBDmut:RXRa IVT, anti-PPARg (DBD mutation: PPARg1 K132A/R137A, NR concentration 270 nM, RXRa partner concentration 90 nM)
# Summary of the method: as §1
# [14] = tested on: PPARg DBDmut IVT, anti-PPARg (DBD mutation: PPARg1 K132A/R137A, NR concentration 270 nM)
# Summary of the method: as §1
# [15] = tested on: PPARg homodimer (NR concentration 180 nM)
# Summary of the method: as §1
# [16] = tested on: PXR:RXRa (NR concentration 270 nM, RXRa partner concentration 90 nM)
# Summary of the method: as §1
# [17] = tested on: PXR homodimer (NR concentration 270 nM)
# Summary of the method: as §1
# [18] = tested on: RARa:RXR (NR concentration 270 nM, RXRa partner concentration 90 nM)
# Summary of the method: as §1
# [19] = tested on: RARa homodimer (NR concentration 270 nM)
# Summary of the method: as §1
# [20] = tested on: RARb:RXRa (NR concentration 270 nM, RXRa partner concentration 90 nM)
# Summary of the method: as §1
Sequence,PBM binding z-score [1],PBM binding z-score [2],PBM binding z-score [3],PBM binding z-score [4],PBM binding z-score [5],PBM binding z-score [6],PBM binding z-score [7],PBM binding z-score [8],PBM binding z-score [9],PBM binding z-score [10],PBM binding z-score [11],PBM binding z-score [12],PBM binding z-score [13],PBM binding z-score [14],PBM binding z-score [15],PBM binding z-score [16],PBM binding z-score [17],PBM binding z-score [18],PBM binding z-score [19],PBM binding z-score [20]
TCGAGTAGGTTACCAATGGGGTATTCAGCTTTCT,0.116,0.749,-0.345,0.847,-0.514,0.988,0.229,1.14,1.34,1.28,3.18,2.46,-0.47,-0.0236,-0.0597,0.05,-0.757,0.339,-0.642,0.76
CCGACTGGGGCAAAGGTTAGCATACTCAGTACGA,0.945,0.762,-0.315,1.27,-1.29,4.88,10.7,8.69,9.08,9.54,4.94,4.9,-0.151,-1.37,1.58,1.47,-0.542,2.78,-0.0647,1.99
GATACAGGGTCAAGGGCAGAGTACGCGTATTGAT,6.94,4.74,0.422,4.1,0.257,5.92,6.21,5.97,2.9,4.69,2.9,4.2,0.998,0.413,2.15,4.01,0.827,4.22,0.496,4.77
TCTCGGAGGACACGAAGGTCAGTGCTTTCCAGAG,1.02,1.19,-0.141,0.731,-0.921,1.59,0.156,1.49,2.2,1.94,1.42,1.08,-0.7,-0.641,0.926,1.54,0.566,1.52,-0.39,3.29
TCTCGGCGGACACGAAAGGTCAGAGCTCGACATC,1.93,3.18,2.3,2.79,-0.427,2.94,0.571,1.69,1.42,1.53,1.12,0.541,-0.347,-0.845,1.83,3.15,-0.247,3.71,0.345,3.56
ACTATTAGATGAGACGAGGGCAACCGATAGGTTG,0.455,0.107,0.389,0.0232,0.456,0.35,1.04,0.132,0.496,0.603,0.41,0.591,1.15,1.11,1.13,0.465,0.757,0.634,1.38,0.915
CCTAGTTGGTCAAGGTCGCACACGCTATAGGTAC,1.28,0.906,0.275,1.18,-0.0478,1.68,1.15,1.37,0.0592,0.958,1.4,1.87,0.308,0.288,1.55,1.57,1.04,1.69,0.482,2.43

# From the supplement of paper PMC6555819
